# From PubChem BioAssay (NCI)
# The panel holds about 83,000 compounds, 20% with a hit somewhere; the sample as a whole holds those more often.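 In brief: 96-well plates, 48 h treatment, single concentration, percent growth endpoint.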 Values without a mark were called inactive. Activity calls are given as the source filed them. How the source made its calls: active means growth percent below 10; inactive means the rest.
# Test system: MALME-3M melanoma
# Test: NCI-60 one-dose screen, 48 h (100 = growth as untreated, 0 = no growth, -100 = all killed)
# Details: 10 µM unless noted
row,SMILES,growth
1,NNC(=O)c1sc2nc(-c3cnccn3)cc(-c3cccs3)c2c1N,95.6%
2,Cn1cc(-c2nnc(N)nc2-c2cn(C)c3ccc(F)cc23)c2cc(F)ccc21,107%
3,COc1ccccc1/C=C/C=N/NC1=NC2C(S1)N(C)C(=O)N2c1ccccc1 (centres undefined),45.7%
4,C[C@H]1[C@H](C)CC[C@]2(COC(=O)c3cccnc3)CC[C@]3(C)C(=CC[C@@H]4[C@@]5(C)CCCNC(C)(C)[C@@H]5CC[C@]43C)[C@H]12,59.9%

# Test system: MDA-MB-231 breast
# Test: as above
# Details: 10 µM unless noted
row,SMILES,growth
1,CC1(C)CC[C@]2(C(=O)O)CC[C@]3(C)C(=CCC4[C@@]5(C)C[C@@H](O)[C@@H]6OC(c7ccccc7O)OC[C@@]6(C)C5CC[C@]43C)C2C1 (some centres undefined),82.5%
2,CN(c1ccc(Br)cc1)S(=O)(=O)c1ccc(-c2cnc(C3CC3)o2)cc1,29.9%
3,CN1CCN(c2nc(-c3csc(-c4ccncc4)n3)cc3ccccc23)CC1,63%
4,O=C(O)c1ccc(-n2cc(CNc3ccc(F)cc3)c(-c3ccc(C(F)(F)F)cc3)n2)cc1,100%
5,CSc1nccc(-c2c(-c3ccc(F)c(OCc4ccc(F)cc4)c3)nc3sccn23)n1,65.8%
6,O=C(COc1ccc(C2SCC(=O)N2c2ccccc2)cc1)c1ccccc1 (centres undefined),81.6%
7,O=C(O)CNS(=O)(=O)c1ccc(Oc2ccc(S(=O)(=O)NCC(=O)O)cc2)cc1,102%
8,Cn1nc(Nc2ccccc2)c(C(=O)NN)c1N,93%
9,COc1cc(/C=N/n2cnc3oc(-c4ccccc4)cc3c2=N)cc(CN2CCN(C)CC2)c1O,79.3%
10,CC(C)SC1=NC(=C(C(=N1)NC2=ClC=CC=C2)C#N)C3=CC=CC=C3,78.9%
11,NS(=O)(=O)c1ccc(Nc2nc(N/N=C/c3ccc(F)cc3)nc(Nc3ccccc3)n2)cc1,61.8%
12,C#C[C@]1(O)CC[C@H]2[C@@H]3CC=C4c5sc(Nc6cccc(C)n6)nc5CC[C@]4(C)[C@H]3CC[C@@]21C,31.9%
13,CNC(=O)c1cc(Oc2ccc3nc(NC(=O)c4cc(C)cc(C)c4)sc3c2)ccn1,84.6%
14,C=C(C)[C@@H]1CC[C@]2(COS(C)(=O)=O)CC[C@]3(C)[C@H](CC[C@@H]4[C@@]5(C)CCCNC(C)(C)[C@@H]5CC[C@]43C)[C@@H]12,91.6%
15,CC(C)=CCc1c2c(c(O)c3c1O[C@]14C(=C[C@@H]5C[C@H]1C(C)(C)O[C@@]4(C/C=C(/C)C(=O)O)C5=O)C3=O)CC(O)C(C)(C)O2 (some centres undefined),0.342% (active)
16,O=C(Cn1cc(CN2C(=O)c3ccc([N+](=O)[O-])cc3C2=O)nn1)Nc1ccccc1Br,103%
17,COc1cc(-c2nc(SCc3ccc(C)cc3)[nH]c(=O)c2C#N)ccc1OCc1ccccc1,104%
18,CC(C)N=C(N/C(N)=N/c1nc2ccccc2s1)NC(C)C,56.3%
19,O=C(Nc1cc(Cl)cc(Cl)c1)Nc1ccc2oc(=O)ccc2c1,24.6%
20,CS(=O)(=O)c1nccc(-c2c(-c3ccc(F)c(OCc4ccccc4)c3)nc3sccn23)n1,93.1%
21,COc1ccc(C2C(C#N)=C(N)Oc3c2sc2ccc(C)cc32)cc1 (centres undefined),42.2%
22,C#C[C@]1(O)CC[C@H]2[C@@H]3CC=C4c5sc(-c6ccccn6)nc5CC[C@]4(C)[C@H]3CC[C@@]21C,78.6%
23,COc1ccc(OC)c([C@H]2c3[nH]c4ccccc4c3C[C@H]3C(=O)N(CCCCCCC(=O)NO)CC(=O)N23)c1,82.3%
24,Cc1cnc2nc(NN)[nH]n12,106%
25,COc1ccc(-c2nc3cc(Cl)c(Cl)cc3n2CC(=O)N=Nc2c(O)[nH]c3ccc(Br)cc23)cc1,0.262% (active)
26,O=C(NCCCCCCNC(=O)c1c2c(nc3ccccc13)-c1cccnc1SC2)c1c2c(nc3ccccc13)-c1cccnc1SC2,59.3%
27,COc1ccc(-c2ccc3c4c(cccc24)C(=O)N(N2C(=O)c4cccc5cccc(c45)C2=O)C3=O)cc1,83.7%
28,COc1ccc(-c2nc3cc(Cl)c(Cl)cc3n2CC(=O)N=Nc2c(O)[nH]c3ccc(Cl)cc23)cc1,29.8%
29,CCOC(=O)c1c(NCC(=O)Nc2ccc(Br)cc2)sc2c1CCCC2,36.5%
30,CN1C(=O)/C(=C/C=C/c2ccco2)SC1=S,86.8%
